Our source for the inhibition values is ChEMBL document CHEMBL1961873, “Compounds: GSK PKIS; Assays: Nanosyn kinase panel” (2012).

Experiment [1] concerns the target Serine/threonine-protein kinase PAK 6 (Homo sapiens) (UniProt Q9NQU5). The following applies: at 1 µM.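 Also: values are mean percent inhibition of PAK6 kinase.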
Experiment [2] deals with Tyrosine-protein kinase ABL1 (Homo sapiens), P00519 [E255K]. The note with it: at 0.1 µM.
Experiment [3] has the same test system. The note with it: at 1 µM.
Experiment [4] has as its system Tyrosine-protein kinase ABL1 (Homo sapiens), P00519 [H396P]. The note with it: at 0.1 µM.
For experiment [5] the test system is unchanged. The following applies: at 1 µM.
Experiment [6] concerns Tyrosine-protein kinase ABL1 (Homo sapiens), P00519 [M351T]. The following applies: at 0.1 µM.
The test system is the same in experiment [7]. The following applies: at 1 µM.
For experiment [8], the system named is Tyrosine-protein kinase ABL1 (Homo sapiens), P00519 [Q252H]. The following applies: at 0.1 µM.
For experiment [9] the test system is unchanged. The note with it: at 1 µM.
The test system of experiment [10] is Tyrosine-protein kinase ABL1 (Homo sapiens), P00519 [T315I]. The following applies: at 0.1 µM.

Chain of Serine/threonine-protein kinase PAK 6 (Homo sapiens) (Q9NQU5 whole entry, looked up): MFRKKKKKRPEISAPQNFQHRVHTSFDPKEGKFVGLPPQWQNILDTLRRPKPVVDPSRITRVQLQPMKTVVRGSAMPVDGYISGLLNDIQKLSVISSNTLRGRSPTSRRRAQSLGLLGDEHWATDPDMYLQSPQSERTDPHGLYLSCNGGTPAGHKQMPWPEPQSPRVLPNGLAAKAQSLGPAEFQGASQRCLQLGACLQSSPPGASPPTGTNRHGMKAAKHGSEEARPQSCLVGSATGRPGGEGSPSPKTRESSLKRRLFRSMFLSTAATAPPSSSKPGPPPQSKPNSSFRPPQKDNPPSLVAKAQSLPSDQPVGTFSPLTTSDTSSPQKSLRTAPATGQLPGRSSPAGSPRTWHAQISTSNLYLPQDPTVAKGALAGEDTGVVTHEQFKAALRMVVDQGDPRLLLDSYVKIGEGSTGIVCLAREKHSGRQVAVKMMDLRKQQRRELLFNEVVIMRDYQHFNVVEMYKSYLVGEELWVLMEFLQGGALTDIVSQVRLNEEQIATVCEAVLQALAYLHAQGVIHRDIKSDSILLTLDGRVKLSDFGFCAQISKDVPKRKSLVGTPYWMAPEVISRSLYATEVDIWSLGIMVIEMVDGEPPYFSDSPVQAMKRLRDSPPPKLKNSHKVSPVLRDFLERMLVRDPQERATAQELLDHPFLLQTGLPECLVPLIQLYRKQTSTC

As to `N#Cc1c(NC(=O)c2cccc3ccccc23)sc2c1CCCC2`, the inhibition (in general, the relative decrease from the control value, in per cent) in [1] came to 1.52%; in experiment [2], 4.44%; in experiment [3], 5.5%; in experiment [4], 4.91%; in experiment [5], 2.88%; in experiment [6], 3.89%. For the same molecule, the inhibition in [7] was 3.56%; in experiment [8], 5.46%; in experiment [9], 3.18%; in experiment [10], 2.03%.
`CCn1c(-c2nonc2N)nc2cncc(C(=O)N3CC[C@H](N)C3)c21`: the inhibition in [1] came out at 3.33%; in experiment [2] it was 3.58%; in experiment [3], 2.43%; in experiment [4], 5.83%; in [5], 2.94%; in experiment [6] it was 2.2%. Also, the inhibition in experiment [7] is -0.9%; in experiment [8], 4.86%; in experiment [9] it was 2.19%; in [10], 2.09%.
Take `Nc1ncnc2occ(-c3ccc(NC(=O)Nc4cc(C(F)(F)F)cc(C(F)(F)F)c4)cc3)c12`: the inhibition stood at 7.94% in experiment [1]; 3.79% in experiment [2]; 25.5% in experiment [3]; 18.5% in experiment [4]; 68.1% in [5]; 48.5% in experiment [6]. Also, the inhibition in [7] worked out at 80.9%; in experiment [8], 45%; in [9], 75.5%; in [10], 42.5%.
Regarding `CC(=O)Nc1cccc(C#Cc2cncnc2Nc2ccc(OCc3cccc(F)c3)c(Cl)c2)n1`, the inhibition in experiment [1] was 0.8%; in [2], -0.61%; in experiment [3], -0.48%; in experiment [4] it was 0.09%; in [5], 1.6%; in experiment [6] it was 1.08%. Besides, the inhibition came to 3.88% in experiment [7], 0.29% in experiment [8], 3.02% in experiment [9] and 0.4% in experiment [10].
For `COc1ccccc1Nc1ncc(-c2ccccc2)o1`, the inhibition is -9.8% in [1]; 3.77% in experiment [2]; 8% in experiment [3]; 6.53% in experiment [4]; 15.2% in [5]; 2.78% in experiment [6]. The inhibition stood at 10.8% in [7], 5.47% in experiment [8], 9.74% in experiment [9] and 2.77% in [10].
With `Cc1ccc(C(=O)NC2CCCCC2)cc1-c1ccc(C(=O)NCC2CC2)cc1`, the inhibition in experiment [1] was -8.15%; in [2], 0.94%; in [3], -0.03%; in [4], 4.41%; in experiment [5], 0.31%; in [6], 3.58%. Further, the inhibition in experiment [7] came to 2.26%; in experiment [8], 3.13%; in experiment [9] it was 2.92%; in [10] it was 1.36%.
`CCn1c(-c2nonc2N)nc2c(N3CCCC3)nccc21`: the inhibition in [1] is 0.23%; in [2], -0.9%; in experiment [3], -0.63%; in [4], 0.1%; in experiment [5], -1.53%; in [6] it was 1.28%. In addition, the inhibition in experiment [7] was -0.55%; in experiment [8], 1.69%; in [9], -0.47%; in experiment [10] it was -0.16%.
With `[O-][S+]1CCN(Cc2ccc(-c3ccc4ncnc(Nc5ccc(OCc6ccccc6)c(F)c5)c4c3)o2)CC1`, the inhibition in experiment [1] was -0.59%; in experiment [2], 1.66%; in experiment [3] it was 2.97%; in experiment [4] it was 2.03%; in experiment [5], 0.51%; in experiment [6], 2.17%. For the same molecule, the inhibition in [7] is 0.04%; in experiment [8] it was 1.58%; in [9], 0.89%; in experiment [10], 1.21%.
Regarding `O=C1NC(=O)C(c2ccccc2Cl)=C1Nc1cccc(O)c1`, the inhibition in [1] is 11.2%; in experiment [2] it was 1.22%; in experiment [3] it was 1.02%; in experiment [4] it was 3.02%; in [5], 1.17%; in experiment [6], -0.23%. Further, the inhibition in [7] is 2.78%; in experiment [8], 2.48%; in experiment [9] it was 1.91%; in experiment [10], 3.52%.
Regarding `COc1cc2ncn(-c3cc(OCc4ccccc4C(F)(F)F)c(C(N)=O)s3)c2cc1OC`, the inhibition was -0.46% in experiment [1]; 0.92% in [2]; 13.5% in experiment [3]; 5.99% in experiment [4]; 23% in experiment [5]; 3.68% in experiment [6]. For the same molecule, the inhibition in [7] turned out to be 19.2%; in experiment [8], 5.63%; in experiment [9], 21.9%; in experiment [10], 3.84%.
Consider `CNC(=O)c1cncc(/C=C/c2c(Cl)cccc2Cl)c1`, for which the inhibition in experiment [1] is -7.96%; in experiment [2] it was 3.46%; in [3], 33.3%; in experiment [4] it was 9.69%; in [5] it was 47.2%; in experiment [6], 6.02%. Besides, the inhibition in experiment [7] was 42.2%; in experiment [8], 8.15%; in experiment [9] it was 41.9%; in experiment [10] it was -0.11%.
For the molecule `NC(=O)c1ccc(-c2nc(-c3ccccn3)c(-c3ccc4c(c3)OCO4)[nH]2)cc1`, the inhibition in experiment [1] was -5.81%; in experiment [2], 3.49%; in [3], 4.45%; in experiment [4] it was 1.34%; in experiment [5], 6.63%; in experiment [6] it was 0.6%. Besides, the inhibition in [7] was found to be 3.86%; in experiment [8] it was 0.7%; in [9], 3.91%; in experiment [10], 1.95%.
For `CCn1c(-c2nonc2N)nc2cnc(Oc3cccc(NC(=O)c4ccc(OCCN5CCOCC5)cc4)c3)cc21`, the inhibition in experiment [1] is -8.77%; in [2], 3.79%; in experiment [3], 3.89%; in experiment [4] it was 4.58%; in [5], 4.2%; in experiment [6] it was 2.23%. In addition, the inhibition amounted to 2.73% in experiment [7], 4.73% in experiment [8], 3.88% in [9] and 4.38% in [10].
Consider `Cn1cc(C=C2C(=O)Nc3cccnc32)c2ccccc21`, for which the inhibition in experiment [1] was 0.69%; in experiment [2] it was 5.17%; in experiment [3], 28.1%; in experiment [4] it was 7.05%; in experiment [5], 37.5%; in [6], 3.06%. The inhibition in [7] is 35.9%; in experiment [8], 6.07%; in experiment [9], 33.2%; in [10], 8.02%.
For the molecule `Cc1ccc(NC(=O)c2ccnc(N3CCCC3)c2)cc1-c1ccc(C(=O)NCC2CC2)cc1`, the inhibition is -7.72% in experiment [1]; 1.9% in [2]; 5.48% in [3]; 3% in [4]; 2.43% in [5]; 0.54% in experiment [6]. Moreover, the inhibition was determined as 9.12% in experiment [7], 2.92% in [8], 12.4% in experiment [9] and 0.94% in experiment [10].
Regarding `COc1cc(C)c(NC(=O)CN(C)C)cc1Nc1nc(Nc2cccc(F)c2C(N)=O)c2cc[nH]c2n1`, the inhibition in experiment [1] is -2.96%; in experiment [2], 1.11%; in experiment [3] it was 0.03%; in experiment [4], 2.73%; in experiment [5] it was -1.28%; in experiment [6], 1.99%. The inhibition is -1.18% in experiment [7], 2.21% in [8], -0.29% in [9] and 1.45% in experiment [10].
